High-throughput results from PubChem.
This is a sample that favours compounds with a hit; in the whole collection about 8.3% have one here.
MCF10A rereplic: inducers of DNA re-replication in MCF 10A breast cells; MCF 10A DNA re-replication, Hoechst nuclear intensity, 48 h; Potency, µM (titrated, usually from 46.1 µM), for the others: at the top dose activity, positive = re-replication, hits mostly activators; AID 624296; actives 2.9% (n = 350,000); note: potency is the fitted concentration of half-maximal effect; % of control where 0% means no effect; nearly all actives have a fitted effect of over 50% in size
Giardia killer: kills Giardia lamblia; activity change, % at 7.66 µM, hits read low; Giardia lamblia trophozoite viability; actives 0.15% (n = 340,000); AID 540267; in the data active = activity change below about -80%; inconclusive = between about -30% and that limit;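 note: parasites exposed to compound for two days anaerobically before the ATP read; % is set by controls: 0 for no effect and ±100 for the full control effect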
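Trophozoite viability was measured as ATP-dependent luminescence, read 15-30 min after reagent addition. Before that, parasites at 100 cells/well were exposed to compounds for 48 h, anaerobically, at 37 deg C.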
RORg inh: inhibitors of mouse ROR gamma transcriptional activity; Drosophila S2 Gal4-RORgamma UAS-luciferase reporter, 20 h; P51450; Potency, µM (top dose mostly 53.6 µM), for inactives: top-dose activity change, negative = inhibition, usual class: inhibitors; actives 5.4% (n = 310,000); note: potency is the fitted concentration of half-maximal effect; % is set by controls: 0 for no effect and ±100 for the full control effect; nearly all actives have a fitted effect of over 60% in size
Target sequence (P51450 whole entry, looked up, the tested form may be a part): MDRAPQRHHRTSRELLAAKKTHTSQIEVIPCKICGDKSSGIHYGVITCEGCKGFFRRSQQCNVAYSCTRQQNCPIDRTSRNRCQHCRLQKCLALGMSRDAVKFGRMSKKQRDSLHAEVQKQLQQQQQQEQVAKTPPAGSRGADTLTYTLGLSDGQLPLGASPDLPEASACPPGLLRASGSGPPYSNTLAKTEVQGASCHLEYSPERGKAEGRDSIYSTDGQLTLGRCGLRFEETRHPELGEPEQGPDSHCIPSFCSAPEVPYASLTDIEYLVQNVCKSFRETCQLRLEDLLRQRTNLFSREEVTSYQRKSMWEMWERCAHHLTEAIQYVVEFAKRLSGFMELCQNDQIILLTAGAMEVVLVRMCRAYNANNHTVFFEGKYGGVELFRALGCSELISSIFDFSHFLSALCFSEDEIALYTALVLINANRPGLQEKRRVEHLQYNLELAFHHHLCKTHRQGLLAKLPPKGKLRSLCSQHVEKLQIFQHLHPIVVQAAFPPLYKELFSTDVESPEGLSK
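In this cell-based reporter format, copper sulfate (700 uM final) drives Gal4–ROR gamma fusion expression from a metallothionein promoter in Drosophila Schneider cells; compounds preincubated 1 hr, reporter read after 20 hr at ambient temperature.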
SW480 rerep: DNA re-replication induction in SW480 cells; SW480 DNA re-replication, Hoechst DNA content imaging, 48 h; Potency, µM (top dose mostly 46.1 µM), for the others: at the top dose re-replication activation, usual class: activators; actives 1.8% (n = 340,000); AID 624297; note: potency is the fitted concentration of half-maximal effect; % of control where 0% means no effect; nearly all actives have a fitted effect of over 55% in size
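Compounds, transferred as 23 nL by pin tool, were incubated with cells for 48 hr; DNA content per nucleus was then quantified by Hoechst staining and fluorescence plate imaging.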
BCR signal inh: inhibitors of chronic active B-cell receptor signaling; ABC-DLBCL IkBa-CBG/CBR reporter, luminescence ratio, 4 h; Potency, µM (top dose mostly 46.1 µM), for the others: at the highest dose activity change, negative = inhibition, most hits filed as inhibitors; actives 0.05% (n = 340,000); AID 493014; active = well fitted inhibition curve with a large enough effect in the signal ratio, with a control signal flat, not every such curve was filed as active; inconclusive = small, poorly fitted or top-dose-only effect, or effect the other way, or a change in a side signal; the % refers to the signal ratio;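 note: potency is the fitted concentration of half-maximal effect; plate controls were basal doxycycline-induced cells for no effect and cells given 10 µM MG132 for full effect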
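TMD8 ABC-DLBCL cells carrying doxycycline-inducible green luciferase fused to IkappaBalpha plus unfused red luciferase were exposed to compounds (up to 46 uM) for 4 hrs at 37C. Activity came from the overlap-corrected green/red luminescence ratio.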
VP16 counter: counter-screen for ROR gamma inhibitors: Gal4-VP16 reporter; AID 2546; Potency, µM (series often up to 53.6 µM), for inactives: at the top dose activity, negative = inhibition, hits mostly inhibitors; actives 3.5% (n = 310,000); Drosophila S2 Gal4-VP16 UAS-luciferase, luminescence, 20 h;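 note: Gal4-VP16 expression switched on by copper sulfate through the metallothionein promoter; potency is the fitted concentration of half-maximal effect; % is set by controls: 0 for no effect and ±100 for the full control effect; nearly all actives have a fitted effect of over 50% in size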
* = called active by the depositor; ? = inconclusive; nt = not tested or not shown; [ ] = another dose, or the depositor's remark. Unless noted, calls come from the whole dose curve; as a rule, active = well fitted curve in the direction sought with a large enough effect; inconclusive = small, poorly fitted or top-dose-only effect, or another doubt; inactive = no such curve, though single readings can be large; an effect the other way counts as inactive or inconclusive.

SMILES	MCF10A rereplic	Giardia killer	RORg inh	SW480 rerep	BCR signal inh	VP16 counter
COc1cc(C2(c3ccc(O)c(OC)c3)C(=O)Nc3c(C)cc(Br)cc32)ccc1O	?	-2.2	nt	-12.4%	nt	nt
CC1=C(CO)C(=O)OC([C@@H](C)C2CC[C@H]3C4C[C@H]5O[C@]56[C@@H](O)C=CC(=O)[C@]6(C)C4CC[C@]23C)C1 (some centres not stated)	2.31µM*	13.6	?	?	?	?
C/C(CCN1CCCCc2nc(C)c(C)cc21)=N\O[C@@H](C)CN1CCCCc2nc(C)c(C)cc21	23.1µM*	nt	17.5%[10 µM]	?	-2.8%	-2.2%[10 µM]
CNC(=S)NNc1nc(-c2ccccc2)c2cc(Cl)ccc2n1	5.7%	12.1	nt	-2.3%	nt	nt
COc1cc(C(=O)NC2CCN(C)CC2)ccc1Nc1ncc2c(n1)N(C1CCCCC1)CCC(=O)N2C	0.651µM*	-16.1	nt	1.46µM*	nt	nt
O=C(NNC(=S)Nc1ccc(Br)cc1)c1ccc(N2CCOCC2)c([N+](=O)[O-])c1	?	-3.5	12.6µM*	9.3%	11.8%	12.6µM*
O=c1[nH]c(Cc2ccccn2)nc2scc(-c3ccc(Cl)cc3)c12	?	-17.0	5.62µM*	-7.2%	1.3%	?
CCN(CC)S(=O)(=O)c1ccc(C(=O)Nc2nnc(C(C)C)s2)cc1	4.6%	-1.8	-4.2%	-5.5%	11.5%	-12.7%
NC[C@@H]1O[C@H](C23CC4CC(CC(C4)C2)C3)Cc2c1ccc(O)c2O	7.4%	12.3	?	?	-0.1%	?
CCCCCCOc1ccc(C(=O)O)cc1C#N	18.4µM*	8.1	25.5%	-0.5%	7.0%	-7.8%
COc1ccc(NC(=O)CSC2=C(C#N)C(c3ccco3)C3=C(CCCC3=O)N2)c(OC)c1 (configuration not stated)	?	28.1	7.0%	?	?	-16.2%
CC(/C=N/n1c(COc2ccccc2)n[nH]c1=S)=C\c1ccco1	1.5%	6.7	7.08µM*	-5.5%	0.2%	-19.1%
Cc1cccc(C)c1N(CC(=O)N1CCOCC1)S(C)(=O)=O	2.2%	13.0	-27.6%	-5.3%	-4.3%	1.1%
O=C(Nc1ccc([N+](=O)[O-])cc1)Nc1ccon1	5.8µM*	17.6	12.8%	?	?	-1.0%
CCn1c(=O)c(C(=O)Nc2ccccc2)c(O)c2ccccc21	10.5%	8.6	18.2%	-0.5%	?	-2.8%
CC(C)(C)OC(=O)n1cc(/C=N/NC(=O)c2ccco2)c2ccccc21	-3.2%	-4.1	?	-2.2%	?	?
COc1cc(OC)cc(C(=O)N2CC(=O)Nc3ccccc32)c1	1.46µM*	-17.0	-2.7%	3.26µM*	?	-15.9%
O=C(N1CCOCCOc2ccccc2OCCOCC1)C(F)(F)F	-0.9%	5.7	-29.1%[1.91 µM]	-12.6%	0.7%	8.3%
C=CC(C1=CC(=O)C(OC)=C(OC)C1=O)c1ccccc1 (configuration not stated)	nt	nt	14.1µM*	nt	nt	7.08µM*
CCn1c(SCc2ccc(OC)c(F)c2)nc2ccccc2c1=O	18.4µM*	-9.6	-37.6%	6.2%	?	3.0%
CCOC(=O)Cc1csc(NC(=S)NC(=O)c2ccccc2)n1	2.3%	9.0	?	-2.4%	?	-93.6%
Cc1[nH]c2ccccc2c1SCC(=O)NNC(=O)Nc1ccc(OC(F)(F)F)cc1	13µM*	10.4	16.5%	-3.1%	?	8.3%
CCC(=O)Oc1oc(-c2ccccc2)nc1C=Nc1ccccc1OC	18.4µM*	10.5	18.6%	?	-21.2%	?
Cc1cc(N2CCOCC2)n2ncc(-c3ccccc3Cl)c2n1	-2.6%	-1.1	6.1%	-3.3%	0.0%	0.7%
CCOC(=O)C1=C(N)N2C(=O)C(C)SC2=C(C(=O)OCC)C1c1ccc(O)cc1 (configuration not stated)	9.7%	2.0	-16.6%	0.2%	26.3%	7.4%
SMILES	MCF10A rereplic	Giardia killer	RORg inh	SW480 rerep	BCR signal inh	VP16 counter
COCCN1CC(=O)N2C(c3cccc(OC)c3)c3[nH]c4ccccc4c3C[C@H]2C1=O (some centres not stated)	3.4%	-0.9	4.2%	-3.8%	?	-8.9%
COC(=O)CSc1cc(C(F)(F)F)nc(-c2ccccn2)n1	-1.7%	-8.7	-13.6%	-3.9%	-3.4%	13.6%
COc1ccc(N2CCN(S(=O)(=O)c3c(C)[nH]c(C)c3C(=O)N3CCCCC3)CC2)cc1	2.2%	0.0	0.8%	-7.1%	-0.6%	-7.9%
Cc1ccc(C(=O)N2CCN(c3ccccc3)CC2)cc1C	-2.4%	9.2	32.9%	-0.7%	3.6%	2.6%
CCOc1ccc(C(=O)Cc2cc(OC)c(OC)cc2[N+](=O)[O-])cc1	4.61µM*	18.3	8.0%	5.8µM*	1.6%	-2.2%
CN(C)CCNC(=O)c1cc2c(s1)-c1ccccc1OC2	?	11.5	-5.1%	6.4%	?	6.1%
Cc1ccc(C(=O)Cn2c(=N)n(CCN3CCOCC3)c3ccccc32)cc1	-8.0%	-17.5	nt	-9.8%	5.6%	nt
COc1ccc(C(=O)NC(=S)N2CCCCC2)cc1	6.2%	63.9	-20.6%	?	5.6%	-8.3%
O=C(CSc1nc2ccccc2s1)NCCOc1ccc(Cl)cc1	12.0%	2.0	24.5%	-1.7%	15.9%	3.3%
CCCCOc1ccc(OC(=O)Nc2cc(Cl)ccc2OC)cc1	4.5%	-1.8	1.2%	-0.5%	?	1.5%
CCC1C(=O)Nc2ccccc2N1C(=O)COc1ccccc1 (configuration not stated)	3.8%	3.7	-11.0%	-6.3%	1.4%	17.9%
Cc1ccccc1C(=O)Nc1ccc(-c2nnc(SC(C)C(=O)O)n2C)cc1 (configuration not stated)	-5.6%	4.8	26.4%	-4.9%	1.6%	3.1%
O=C(NC(=S)Nc1ccc(CN2CCOCC2)cc1)c1ccc(-c2cccc(Cl)c2)o1	?	-19.2	3.16µM*	?	8.5%	14.1µM*
O=C(NS(=O)(=O)c1ccc2c(c1)OCCO2)c1ccccc1	-16.6%	-5.7	-7.2%	0.3%[9.22 µM]	1.9%	-8.7%
O=S(=O)(NCCCCCNS(=O)(=O)c1c(F)cccc1F)c1ccc2c(c1)OCCO2	13.0%	-14.2	nt	-10.6%	-0.9%	nt
C=C(C)CNC(=S)Nc1cccc(N)n1	-8.6%	-0.8	2.82µM*	4.1%	8.0%	?
